GPR32 ag – GPR32 (DRV1) agonism, beta-arrestin recruitment; CHO-K1 GPR32 beta-arrestin PathHunter luminescence, 90 min; zero percent set by DMSO-only wells; activation, % at 76.9 µM; hit rate 2.5% among 48,000;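 active = activation of at least 60% and not above a set upper limit, about 1 call in 100 departs from these limits; inconclusive = activation of 40% to 60%, or above that upper limit; inactive = activation under 40%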
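CHO-K1 cells stably expressing ProLink-tagged GPR32 and Enzyme Activator-tagged beta-arrestin were seeded at 2,500 cells/well overnight, exposed to compounds for 90 min at 37 °C, then read by beta-Gal complementation chemiluminescence after 1 h detection reagent.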
GALK inhibitor – inhibitors of human galactokinase (GALK) | P51570 | recombinant GALK, Kinase-Glo ATP luminescence, 1 h | 44,000 tested, under 10 active | AID 1347072 | Potency, µM (doses to about 57.5 µM), actives largely listed as inhibitors
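Compounds were pinned into ATP buffer, then GALK-galactose mix was added (final 5 nM enzyme, 35 uM ATP, 100 uM galactose, pH 8.0). After 1 h at room temperature, Kinase-Glo Plus was added and luminescence read.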
NTMT1 inhibitor – blocks human N-terminal methyltransferase 1 activity; Q9BV86; hit rate 2.5% among 59,000; Potency, µM (titrated, usually from 114 µM), actives largely listed as inhibitors; NTMT1 MTase-Glo SAH luminescence, purified enzyme; also: nearly all actives have a fitted effect of over 65% in size
Target sequence (Q9BV86 whole entry, looked up): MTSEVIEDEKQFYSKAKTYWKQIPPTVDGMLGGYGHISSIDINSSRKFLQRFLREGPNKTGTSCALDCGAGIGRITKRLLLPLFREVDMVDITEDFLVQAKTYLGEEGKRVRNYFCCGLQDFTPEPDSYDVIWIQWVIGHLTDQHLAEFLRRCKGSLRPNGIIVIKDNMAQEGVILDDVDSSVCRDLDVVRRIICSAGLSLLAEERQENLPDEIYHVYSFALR
PTAP-TSG101 blk – blocks PTAP binding to human TSG101, validation. Q99816. Fluorescence polarization, FITC-PTAP peptide/Tsg101, 20 min. Potency, µM (titrated, usually from 115 µM), actives largely listed as inhibitors. 44,000 tested, under 10 active. AID 1347069
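The Tsg101 binding domain, at 10 uM final, is mixed with compound and a FITC peptide bearing the PTAP motif (50 nM final). After 20 min at r.t., polarization is measured; actives defined by CRC class, efficacy cut-off 60% inhibition.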
B2AR arrestin ag – ADRB2 beta-arrestin recruitment; Potency, µM (highest dose often 46.1 µM), usual class: activators; AID 1347077; HTLA Tango cells, beta-arrestin recruitment, luciferase luminescence, 18 h; 44,000 tested, under 10 active
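Tango cells (recombinant beta2-AR, beta-arrestin, tTA-driven luciferase), 1500/well in DMEM 1% FBS, treated 18 h at 37 °C with compounds up to 46 µM; luciferin mix added, luminescence read after 15 min; %activity curves fitted and curve-classed.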
GALC G270D act – enhancers of human galactocerebrosidase G270D mutant activity in cells; P54803; 145M-Twi-hGALC-G270D cells (Twitcher mouse brain line with human GALC G270D), HMU-beta-Gal fluorescence, 48 h; Potency, µM (top dose mostly 57.5 µM), hits mostly activators; hit rate 0.1% among 45,000; also: nearly all actives have a fitted effect of over 65% in size
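Fluorogenic HMU-b-Gal hydrolysis (0.1 mM final, pH 5.2 citrate-phosphate with 1 mg/mL sodium taurocholate; carbonate stop buffer) measures mutant GALC activity after compound treatment of live 145M-Twi Twitcher brain cells stably carrying human GALC-G270D, with wild-type GALC line alongside; activation sought.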
Hits are given with their value; . = inactive; ? = inconclusive; / = no result shown; ! = not active in a repeat. This is a sample that favours compounds with a hit; in the whole collection about 3.6% have one here. Unless noted, calls follow the shape of the dose curve; as a rule, active = well fitted curve in the direction sought with a large enough effect; inconclusive = small, poorly fitted or top-dose-only effect, or another doubt; inactive = no such curve, though single readings can be large; an effect the other way counts as inactive or inconclusive.

SMILES	GPR32 ag	GALK inhibitor	NTMT1 inhibitor	PTAP-TSG101 blk	B2AR arrestin ag	GALC G270D act
COc1ccc(C(=O)Nc2nnc(-c3ccco3)o2)cc1	/	/	.	/	/	/
CCOc1ccc(CCNC(=O)c2cc3sccc3n2Cc2ccccc2)c(F)c1OCC	/	/	.	/	/	/
CCOC(=O)c1nc(NCc2ccc(Cl)cc2)c2c(C)noc2n1	65	.	.	.	.	.
O=c1[nH]sc2cc(Cl)ccc12	.	/	2.82µM	/	/	.
COc1ccc2cc3cc(C(=O)Nc4ccccc4C)oc3nc2c1	98	.	.	.	.	.
Cc1nnc(NC(=O)c2ccccc2)s1	.	.	.	.	.	.
CCC(C)C(C(=O)O)N1Cc2c(OCC=C(C)C)c(C)c(OC)c(C(=O)O)c2C1=O (stereo not drawn)	/	/	.	/	/	/
Ic1ccc(N2CCN(Cc3c[nH]c4ncccc34)CC2)cc1	76	/	/	/	/	/
O=C(Nc1nc2ccc(F)cc2s1)c1nc(S(=O)(=O)Cc2ccccc2)ncc1Cl	91	.	.	.	.	.
COc1ccc(-c2cc(C(=O)Nc3ccn(Cc4ccc(C)cc4)n3)no2)cc1OC	77.7	.	/	.	.	/
CCN(c1ccccc1)S(=O)(=O)c1nnc(NC(=O)c2cccs2)s1	.	.	.	.	.	.
CC(C)=CCC/C(C)=C/CO	.	/	.	/	/	.
CC(C)c1cc(C(C)C)c(CC(=O)NS(=O)(=O)Oc2c(C(C)C)cccc2C(C)C)c(C(C)C)c1	/	/	40µM!	/	/	/
COc1ccc(C(=O)/C=C/c2cn(CC(O)CN3CCCCCC3)c3ccccc23)cc1OC (stereo not drawn)	?	.	45µM	.	.	.
COc1ccccc1N(CC(=O)Nc1cc(C)cc(C)c1)S(C)(=O)=O	.	.	.	.	.	.
N#Cc1cnc(NS(=O)(=O)c2ccc(NC(=O)Cc3ccc(Cl)c(Cl)c3)cc2)s1	/	/	79µM	/	/	/
C#CC(C)(CC)NC(=O)Cn1nnc(-c2ccc(OCc3ccccc3F)cc2)n1 (stereo not drawn)	91	.	.	.	.	.
C=CC(C)(O)CC/C=C(\C)C1CC=C(C)C(=O)O1 (stereo not drawn)	/	/	.	/	/	/
C=Cc1ccc(Cn2c(C)c(CNCCc3ccc(OCC)cc3)c(C(=O)O)c2C)cc1	68	.	.	.	.	.
CCOc1ccc(NC(=O)Nc2cc3c(cc2N2CCCCC2)n(C)c(=O)n3C)cc1	107	.	?	.	.	.
Nc1c(C(=O)Nc2ccccc2F)sc2nc3c(cc12)CCCCCC3	72	.	.	.	.	.
CN1CCc2cc(NC(=O)Nc3cccnc3)ccc21	.	/	/	/	/	/
Nc1nccn2c(C3CCC(C(=O)O)CC3)nc(-c3cc4cccc(Cl)c4[nH]3)c12 (stereo not drawn)	/	/	35.5µM!	/	/	/
C[C@@H](O)[C@@H]1NC(=O)[C@H](CCCCN)NC(=O)[C@@H](Cc2c[nH]c3ccccc23)NC(=O)[C@H](Cc2ccccc2)NC(=O)[C@@H](NC(=O)[C@H](N)Cc2ccccc2)CSSC[C@@H](C(=O)N[C@H](CO)[C@@H](C)O)NC1=O	/	/	.	/	/	/
CC(C)NC(=O)c1ccc(C#Cc2ccncc2)cn1	/	/	.	/	/	/
O=C1CCCC2=C1C(c1[nH]ncc1Cl)NC(=NCCc1ccc(O)cc1)N2 (stereo not drawn)	/	/	.	/	/	/
COC1CC(=O)C23C(=O)NC(Cc4c[nH]c5ccccc45)C2C(C)C2(C)OC2C3/C=C/CC(C)CC1O (stereo not drawn)	/	/	.	/	/	/
COc1ccc(C2CC(=O)c3c([nH]c(C(=O)OC4CCCC4)c3C)C2)cc1OC (stereo not drawn)	.	.	.	.	.	.
COc1ccc(CSc2nc3ncc(Br)cc3[nH]2)cc1F	/	/	.	/	/	/
Cc1cc(O)c(-c2ccnc3cc(-c4ccccc4)nn23)cc1Cl	90	.	?	.	.	.
